# Experimental data from ChEMBL document CHEMBL1961873, “Compounds: GSK PKIS; Assays: Nanosyn kinase panel” (2012).
# Columns and labels:
# [1] = target: T1, Inhibitor of nuclear factor kappa-B kinase subunit epsilon (Homo sapiens) (UniProt Q14164); conditions: at 1 µM;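 also: reported values are averaged percent inhibition figures against human IKKε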
# T1 sequence (whole entry): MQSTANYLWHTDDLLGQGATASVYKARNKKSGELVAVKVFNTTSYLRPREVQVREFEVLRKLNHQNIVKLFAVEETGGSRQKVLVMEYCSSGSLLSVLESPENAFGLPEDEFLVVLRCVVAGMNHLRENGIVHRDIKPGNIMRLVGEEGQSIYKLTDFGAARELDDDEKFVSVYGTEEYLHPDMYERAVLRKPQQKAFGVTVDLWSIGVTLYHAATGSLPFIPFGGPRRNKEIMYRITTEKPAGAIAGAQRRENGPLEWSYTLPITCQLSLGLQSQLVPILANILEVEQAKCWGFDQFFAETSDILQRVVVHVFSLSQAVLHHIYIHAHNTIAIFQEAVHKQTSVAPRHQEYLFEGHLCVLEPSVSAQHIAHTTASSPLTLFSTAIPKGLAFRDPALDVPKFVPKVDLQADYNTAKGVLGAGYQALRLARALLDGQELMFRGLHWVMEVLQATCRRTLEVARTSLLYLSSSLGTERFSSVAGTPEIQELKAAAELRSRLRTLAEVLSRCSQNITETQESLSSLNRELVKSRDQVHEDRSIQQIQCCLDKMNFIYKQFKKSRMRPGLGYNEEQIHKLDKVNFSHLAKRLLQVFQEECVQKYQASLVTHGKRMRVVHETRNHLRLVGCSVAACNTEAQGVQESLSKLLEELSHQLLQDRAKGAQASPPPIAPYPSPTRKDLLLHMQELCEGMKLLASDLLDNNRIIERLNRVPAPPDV
# [2] = target: T2, Serine/threonine-protein kinase Nek1 (Homo sapiens) (UniProt Q96PY6); conditions: at 0.1 µM
# T2 sequence (whole entry): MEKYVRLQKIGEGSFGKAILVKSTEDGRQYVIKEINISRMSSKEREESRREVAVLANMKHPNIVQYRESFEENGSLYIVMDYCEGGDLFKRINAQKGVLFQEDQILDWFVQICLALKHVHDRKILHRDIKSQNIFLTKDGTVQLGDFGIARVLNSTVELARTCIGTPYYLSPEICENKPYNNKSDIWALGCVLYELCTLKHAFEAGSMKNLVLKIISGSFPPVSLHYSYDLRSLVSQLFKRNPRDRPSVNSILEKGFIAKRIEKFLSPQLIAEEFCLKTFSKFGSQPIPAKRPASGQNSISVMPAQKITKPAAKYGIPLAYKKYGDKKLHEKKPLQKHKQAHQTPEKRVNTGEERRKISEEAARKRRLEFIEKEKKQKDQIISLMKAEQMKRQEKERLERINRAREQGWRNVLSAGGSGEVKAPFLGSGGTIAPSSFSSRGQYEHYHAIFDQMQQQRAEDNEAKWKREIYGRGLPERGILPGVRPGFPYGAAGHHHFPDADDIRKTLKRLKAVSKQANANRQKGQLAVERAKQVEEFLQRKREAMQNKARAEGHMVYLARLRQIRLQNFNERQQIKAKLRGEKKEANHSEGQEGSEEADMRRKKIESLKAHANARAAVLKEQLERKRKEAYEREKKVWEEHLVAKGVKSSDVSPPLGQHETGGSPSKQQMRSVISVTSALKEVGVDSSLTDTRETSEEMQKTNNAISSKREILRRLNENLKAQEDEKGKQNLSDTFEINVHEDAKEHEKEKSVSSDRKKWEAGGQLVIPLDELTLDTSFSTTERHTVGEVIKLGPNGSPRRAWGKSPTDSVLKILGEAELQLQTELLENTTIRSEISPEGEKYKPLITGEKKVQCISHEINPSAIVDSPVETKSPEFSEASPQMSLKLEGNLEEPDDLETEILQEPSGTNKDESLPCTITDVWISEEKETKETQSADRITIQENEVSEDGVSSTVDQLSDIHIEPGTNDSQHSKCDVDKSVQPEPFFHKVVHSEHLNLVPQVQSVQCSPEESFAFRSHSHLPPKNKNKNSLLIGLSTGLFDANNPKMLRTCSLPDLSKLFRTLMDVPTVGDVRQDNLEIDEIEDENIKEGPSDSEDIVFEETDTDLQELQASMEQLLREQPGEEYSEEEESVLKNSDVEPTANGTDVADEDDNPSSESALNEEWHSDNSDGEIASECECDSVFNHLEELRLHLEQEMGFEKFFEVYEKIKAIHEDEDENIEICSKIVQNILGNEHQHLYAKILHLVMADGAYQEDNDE
# [3] = target: T2, Serine/threonine-protein kinase Nek1 (Homo sapiens); conditions: at 1 µM
# [4] = target: T3, Serine/threonine-protein kinase Nek2 (Homo sapiens) (UniProt P51955); conditions: at 0.1 µM
# T3 sequence (whole entry): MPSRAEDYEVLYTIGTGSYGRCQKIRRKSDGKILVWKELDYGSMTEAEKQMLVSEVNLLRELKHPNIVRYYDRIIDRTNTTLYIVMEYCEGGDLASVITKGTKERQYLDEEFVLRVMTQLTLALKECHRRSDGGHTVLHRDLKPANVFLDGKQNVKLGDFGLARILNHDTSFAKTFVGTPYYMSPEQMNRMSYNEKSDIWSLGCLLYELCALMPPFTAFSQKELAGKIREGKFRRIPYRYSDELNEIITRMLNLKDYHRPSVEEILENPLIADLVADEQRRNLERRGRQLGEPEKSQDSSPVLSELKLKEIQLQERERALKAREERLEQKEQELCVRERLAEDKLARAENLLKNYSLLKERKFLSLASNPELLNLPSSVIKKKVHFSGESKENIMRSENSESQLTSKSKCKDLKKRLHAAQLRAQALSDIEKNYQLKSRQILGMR
# [5] = target: T3, Serine/threonine-protein kinase Nek2 (Homo sapiens); conditions: at 1 µM
# [6] = target: Serine/threonine-protein kinase Nek6 (Homo sapiens) (UniProt Q9HC98); conditions: at 0.1 µM
# [7] = target: Serine/threonine-protein kinase Nek6 (Homo sapiens) (UniProt Q9HC98); conditions: at 1 µM
# [8] = target: Serine/threonine-protein kinase Nek7 (Homo sapiens) (UniProt Q8TDX7); conditions: at 0.1 µM
# [9] = target: Serine/threonine-protein kinase Nek7 (Homo sapiens) (UniProt Q8TDX7); conditions: at 1 µM
# [10] = target: T4, Serine/threonine-protein kinase Nek9 (Homo sapiens) (UniProt Q8TD19); conditions: at 0.1 µM
# T4 sequence (whole entry): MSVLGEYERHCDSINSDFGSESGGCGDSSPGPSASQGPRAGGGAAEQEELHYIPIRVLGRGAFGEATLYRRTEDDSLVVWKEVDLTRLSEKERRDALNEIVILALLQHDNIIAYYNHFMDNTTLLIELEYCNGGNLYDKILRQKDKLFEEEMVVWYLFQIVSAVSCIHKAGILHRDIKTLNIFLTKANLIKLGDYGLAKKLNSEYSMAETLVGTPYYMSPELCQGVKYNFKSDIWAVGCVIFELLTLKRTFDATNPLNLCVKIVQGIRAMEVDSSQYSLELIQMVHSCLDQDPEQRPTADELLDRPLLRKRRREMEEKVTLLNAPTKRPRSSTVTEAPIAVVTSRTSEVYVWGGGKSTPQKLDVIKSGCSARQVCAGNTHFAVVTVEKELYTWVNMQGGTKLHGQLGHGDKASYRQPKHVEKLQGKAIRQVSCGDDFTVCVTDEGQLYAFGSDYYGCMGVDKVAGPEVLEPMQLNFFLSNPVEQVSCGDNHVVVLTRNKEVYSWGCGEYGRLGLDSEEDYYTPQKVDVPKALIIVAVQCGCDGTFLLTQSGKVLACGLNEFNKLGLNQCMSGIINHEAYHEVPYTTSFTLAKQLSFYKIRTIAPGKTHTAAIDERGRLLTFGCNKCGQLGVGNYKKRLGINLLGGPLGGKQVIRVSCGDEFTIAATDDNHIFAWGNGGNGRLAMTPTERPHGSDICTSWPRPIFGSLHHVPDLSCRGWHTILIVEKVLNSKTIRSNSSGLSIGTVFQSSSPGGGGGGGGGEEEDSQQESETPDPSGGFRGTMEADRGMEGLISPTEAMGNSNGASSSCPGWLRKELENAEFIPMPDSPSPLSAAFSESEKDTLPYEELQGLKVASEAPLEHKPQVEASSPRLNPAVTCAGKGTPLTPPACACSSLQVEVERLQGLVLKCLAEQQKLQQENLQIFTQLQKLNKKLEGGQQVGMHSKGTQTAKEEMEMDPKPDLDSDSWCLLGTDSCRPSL
# [11] = target: T4, Serine/threonine-protein kinase Nek9 (Homo sapiens); conditions: at 1 µM
# [12] = target: Serine/threonine-protein kinase PLK1 (Homo sapiens) (UniProt P53350); conditions: at 0.1 µM
# [13] = target: Serine/threonine-protein kinase PLK1 (Homo sapiens) (UniProt P53350); conditions: at 1 µM
# [14] = target: T5, Dual specificity protein kinase TTK (Homo sapiens) (UniProt P33981); conditions: at 0.1 µM
# T5 sequence (whole entry): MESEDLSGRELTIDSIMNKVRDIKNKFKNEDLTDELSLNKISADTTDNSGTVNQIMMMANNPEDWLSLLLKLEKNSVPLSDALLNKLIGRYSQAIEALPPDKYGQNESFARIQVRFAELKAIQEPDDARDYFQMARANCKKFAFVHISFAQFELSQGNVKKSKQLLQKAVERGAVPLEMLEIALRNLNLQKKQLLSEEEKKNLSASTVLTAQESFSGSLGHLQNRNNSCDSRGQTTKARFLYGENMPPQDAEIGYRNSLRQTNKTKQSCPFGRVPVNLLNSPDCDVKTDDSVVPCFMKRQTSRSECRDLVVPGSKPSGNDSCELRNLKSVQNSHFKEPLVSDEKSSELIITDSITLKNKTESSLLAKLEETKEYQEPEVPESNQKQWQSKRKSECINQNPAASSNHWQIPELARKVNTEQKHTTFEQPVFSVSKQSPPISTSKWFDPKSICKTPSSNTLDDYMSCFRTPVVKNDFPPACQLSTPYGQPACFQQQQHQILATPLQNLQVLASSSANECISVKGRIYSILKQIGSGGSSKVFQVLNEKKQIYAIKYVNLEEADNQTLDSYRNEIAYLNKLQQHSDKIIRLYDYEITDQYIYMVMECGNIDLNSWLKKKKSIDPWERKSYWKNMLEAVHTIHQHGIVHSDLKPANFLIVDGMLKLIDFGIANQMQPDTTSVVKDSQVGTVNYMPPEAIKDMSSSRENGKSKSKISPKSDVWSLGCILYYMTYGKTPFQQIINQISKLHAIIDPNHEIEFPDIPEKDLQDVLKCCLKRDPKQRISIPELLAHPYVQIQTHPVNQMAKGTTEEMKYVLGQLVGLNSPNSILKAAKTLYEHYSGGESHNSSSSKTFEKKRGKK
# [15] = system: T6, Receptor-type tyrosine-protein kinase FLT3 (Homo sapiens), P36888 [D835Y]; conditions: at 1 µM
# T6 sequence (whole entry): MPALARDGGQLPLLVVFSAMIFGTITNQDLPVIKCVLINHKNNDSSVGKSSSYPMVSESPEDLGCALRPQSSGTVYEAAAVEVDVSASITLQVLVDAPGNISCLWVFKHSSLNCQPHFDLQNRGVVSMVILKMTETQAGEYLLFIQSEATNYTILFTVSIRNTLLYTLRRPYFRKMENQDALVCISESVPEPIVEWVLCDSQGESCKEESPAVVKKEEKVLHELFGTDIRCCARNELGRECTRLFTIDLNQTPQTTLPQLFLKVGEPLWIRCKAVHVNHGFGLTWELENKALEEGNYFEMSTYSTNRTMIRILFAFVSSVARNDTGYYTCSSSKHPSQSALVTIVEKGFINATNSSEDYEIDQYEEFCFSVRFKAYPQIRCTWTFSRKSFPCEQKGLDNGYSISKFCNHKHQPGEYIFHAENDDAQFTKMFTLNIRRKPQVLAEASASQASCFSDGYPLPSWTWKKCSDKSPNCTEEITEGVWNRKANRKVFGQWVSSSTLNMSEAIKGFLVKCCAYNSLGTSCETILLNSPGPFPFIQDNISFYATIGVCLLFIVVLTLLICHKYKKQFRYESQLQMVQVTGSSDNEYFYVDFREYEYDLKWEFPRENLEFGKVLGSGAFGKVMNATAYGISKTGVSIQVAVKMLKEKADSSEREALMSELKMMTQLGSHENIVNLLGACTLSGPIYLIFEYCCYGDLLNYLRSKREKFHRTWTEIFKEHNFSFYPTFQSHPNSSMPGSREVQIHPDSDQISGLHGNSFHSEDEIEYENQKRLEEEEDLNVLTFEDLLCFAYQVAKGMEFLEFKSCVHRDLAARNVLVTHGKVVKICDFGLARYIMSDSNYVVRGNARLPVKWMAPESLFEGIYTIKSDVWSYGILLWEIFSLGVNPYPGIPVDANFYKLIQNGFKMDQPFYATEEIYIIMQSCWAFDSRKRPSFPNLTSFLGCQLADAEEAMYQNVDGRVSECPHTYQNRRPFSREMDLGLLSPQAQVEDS
# [16] = target: Vascular endothelial growth factor receptor 3 (Homo sapiens) (UniProt P35916); conditions: at 0.1 µM
# [17] = target: Vascular endothelial growth factor receptor 3 (Homo sapiens) (UniProt P35916); conditions: at 1 µM
# [18] = target: Macrophage colony-stimulating factor 1 receptor (Homo sapiens) (UniProt P07333); conditions: at 0.1 µM
# [19] = target: Macrophage colony-stimulating factor 1 receptor (Homo sapiens) (UniProt P07333); conditions: at 1 µM
# [20] = target: Tyrosine-protein kinase Fyn (Homo sapiens) (UniProt P06241); conditions: at 0.1 µM
# Chain of Tyrosine-protein kinase Fyn (Homo sapiens) (P06241 2-537 limits assumed): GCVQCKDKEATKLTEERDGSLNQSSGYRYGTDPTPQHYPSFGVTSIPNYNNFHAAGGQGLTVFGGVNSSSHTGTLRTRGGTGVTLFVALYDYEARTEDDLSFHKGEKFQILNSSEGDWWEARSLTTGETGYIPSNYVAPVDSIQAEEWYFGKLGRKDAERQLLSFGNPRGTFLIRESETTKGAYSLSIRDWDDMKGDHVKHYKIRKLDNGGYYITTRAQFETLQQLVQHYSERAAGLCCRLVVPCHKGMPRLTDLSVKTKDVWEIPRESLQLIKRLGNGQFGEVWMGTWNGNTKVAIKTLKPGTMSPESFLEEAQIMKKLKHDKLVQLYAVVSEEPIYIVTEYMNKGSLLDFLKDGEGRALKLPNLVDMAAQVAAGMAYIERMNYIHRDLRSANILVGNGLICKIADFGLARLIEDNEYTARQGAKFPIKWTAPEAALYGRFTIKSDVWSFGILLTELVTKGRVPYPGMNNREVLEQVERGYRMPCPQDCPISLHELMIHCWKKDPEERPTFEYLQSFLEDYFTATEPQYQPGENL
# Chain of Serine/threonine-protein kinase Nek7 (Homo sapiens) (Q8TDX7 whole entry, looked up): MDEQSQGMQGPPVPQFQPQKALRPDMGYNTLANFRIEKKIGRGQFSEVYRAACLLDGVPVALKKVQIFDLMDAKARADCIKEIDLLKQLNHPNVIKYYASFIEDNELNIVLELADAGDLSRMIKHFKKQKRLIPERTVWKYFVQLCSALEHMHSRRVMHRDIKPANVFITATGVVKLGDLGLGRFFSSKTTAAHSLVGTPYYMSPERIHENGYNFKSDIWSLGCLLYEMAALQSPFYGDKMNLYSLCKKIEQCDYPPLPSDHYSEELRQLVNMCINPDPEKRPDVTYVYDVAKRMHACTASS
# Chain of Serine/threonine-protein kinase PLK1 (Homo sapiens) (P53350 whole entry): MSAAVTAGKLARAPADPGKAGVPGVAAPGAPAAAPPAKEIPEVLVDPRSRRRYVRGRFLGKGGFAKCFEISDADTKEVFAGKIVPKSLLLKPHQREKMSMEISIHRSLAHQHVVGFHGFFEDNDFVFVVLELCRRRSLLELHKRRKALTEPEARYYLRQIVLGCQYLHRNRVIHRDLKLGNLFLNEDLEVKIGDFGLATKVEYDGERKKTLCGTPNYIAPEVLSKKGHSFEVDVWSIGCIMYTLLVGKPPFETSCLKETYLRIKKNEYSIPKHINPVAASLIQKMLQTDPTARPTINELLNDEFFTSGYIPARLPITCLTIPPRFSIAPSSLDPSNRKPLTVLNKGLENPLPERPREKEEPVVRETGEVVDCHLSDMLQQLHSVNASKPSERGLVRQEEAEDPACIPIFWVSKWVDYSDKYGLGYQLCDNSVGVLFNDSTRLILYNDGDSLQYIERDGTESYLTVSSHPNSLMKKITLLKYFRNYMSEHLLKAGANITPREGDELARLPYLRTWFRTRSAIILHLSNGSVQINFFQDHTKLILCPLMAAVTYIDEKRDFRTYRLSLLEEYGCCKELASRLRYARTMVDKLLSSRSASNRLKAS
# Chain of Serine/threonine-protein kinase Nek6 (Homo sapiens) (Q9HC98 whole entry): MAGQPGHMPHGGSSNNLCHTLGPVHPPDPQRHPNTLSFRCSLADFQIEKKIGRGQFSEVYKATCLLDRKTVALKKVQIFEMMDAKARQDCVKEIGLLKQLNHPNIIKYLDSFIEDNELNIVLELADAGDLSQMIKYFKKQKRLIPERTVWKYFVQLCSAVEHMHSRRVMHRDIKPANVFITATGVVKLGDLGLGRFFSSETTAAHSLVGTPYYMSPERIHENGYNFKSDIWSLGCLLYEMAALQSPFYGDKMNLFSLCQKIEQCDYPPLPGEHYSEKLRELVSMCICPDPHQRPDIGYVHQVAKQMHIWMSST
# Chain of Macrophage colony-stimulating factor 1 receptor (Homo sapiens) (P07333 whole entry): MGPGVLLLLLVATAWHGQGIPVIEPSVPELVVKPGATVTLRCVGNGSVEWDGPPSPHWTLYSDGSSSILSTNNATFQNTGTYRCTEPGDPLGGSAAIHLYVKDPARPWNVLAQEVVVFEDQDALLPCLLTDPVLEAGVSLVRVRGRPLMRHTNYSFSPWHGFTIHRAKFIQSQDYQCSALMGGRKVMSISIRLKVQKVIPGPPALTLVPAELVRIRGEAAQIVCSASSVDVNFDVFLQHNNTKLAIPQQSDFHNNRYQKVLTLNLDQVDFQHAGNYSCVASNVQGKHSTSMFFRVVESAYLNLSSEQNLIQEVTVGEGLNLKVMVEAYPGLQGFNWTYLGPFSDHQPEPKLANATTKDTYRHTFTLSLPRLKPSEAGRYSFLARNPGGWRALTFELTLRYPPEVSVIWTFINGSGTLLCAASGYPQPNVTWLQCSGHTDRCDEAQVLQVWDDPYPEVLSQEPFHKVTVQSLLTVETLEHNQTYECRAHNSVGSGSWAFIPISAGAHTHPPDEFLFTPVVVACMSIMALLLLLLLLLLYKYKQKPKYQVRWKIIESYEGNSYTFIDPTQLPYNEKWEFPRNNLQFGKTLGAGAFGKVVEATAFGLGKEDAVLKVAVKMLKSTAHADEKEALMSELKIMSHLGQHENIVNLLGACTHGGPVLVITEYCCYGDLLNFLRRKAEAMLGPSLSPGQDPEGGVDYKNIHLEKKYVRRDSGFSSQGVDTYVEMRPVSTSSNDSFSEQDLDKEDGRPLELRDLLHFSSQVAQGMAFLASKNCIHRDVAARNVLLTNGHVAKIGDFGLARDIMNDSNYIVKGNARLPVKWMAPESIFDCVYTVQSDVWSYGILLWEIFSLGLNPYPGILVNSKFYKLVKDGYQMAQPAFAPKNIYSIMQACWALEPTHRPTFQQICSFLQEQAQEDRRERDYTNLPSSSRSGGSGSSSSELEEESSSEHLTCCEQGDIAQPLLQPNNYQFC
# Chain of Vascular endothelial growth factor receptor 3 (Homo sapiens) (P35916 whole entry): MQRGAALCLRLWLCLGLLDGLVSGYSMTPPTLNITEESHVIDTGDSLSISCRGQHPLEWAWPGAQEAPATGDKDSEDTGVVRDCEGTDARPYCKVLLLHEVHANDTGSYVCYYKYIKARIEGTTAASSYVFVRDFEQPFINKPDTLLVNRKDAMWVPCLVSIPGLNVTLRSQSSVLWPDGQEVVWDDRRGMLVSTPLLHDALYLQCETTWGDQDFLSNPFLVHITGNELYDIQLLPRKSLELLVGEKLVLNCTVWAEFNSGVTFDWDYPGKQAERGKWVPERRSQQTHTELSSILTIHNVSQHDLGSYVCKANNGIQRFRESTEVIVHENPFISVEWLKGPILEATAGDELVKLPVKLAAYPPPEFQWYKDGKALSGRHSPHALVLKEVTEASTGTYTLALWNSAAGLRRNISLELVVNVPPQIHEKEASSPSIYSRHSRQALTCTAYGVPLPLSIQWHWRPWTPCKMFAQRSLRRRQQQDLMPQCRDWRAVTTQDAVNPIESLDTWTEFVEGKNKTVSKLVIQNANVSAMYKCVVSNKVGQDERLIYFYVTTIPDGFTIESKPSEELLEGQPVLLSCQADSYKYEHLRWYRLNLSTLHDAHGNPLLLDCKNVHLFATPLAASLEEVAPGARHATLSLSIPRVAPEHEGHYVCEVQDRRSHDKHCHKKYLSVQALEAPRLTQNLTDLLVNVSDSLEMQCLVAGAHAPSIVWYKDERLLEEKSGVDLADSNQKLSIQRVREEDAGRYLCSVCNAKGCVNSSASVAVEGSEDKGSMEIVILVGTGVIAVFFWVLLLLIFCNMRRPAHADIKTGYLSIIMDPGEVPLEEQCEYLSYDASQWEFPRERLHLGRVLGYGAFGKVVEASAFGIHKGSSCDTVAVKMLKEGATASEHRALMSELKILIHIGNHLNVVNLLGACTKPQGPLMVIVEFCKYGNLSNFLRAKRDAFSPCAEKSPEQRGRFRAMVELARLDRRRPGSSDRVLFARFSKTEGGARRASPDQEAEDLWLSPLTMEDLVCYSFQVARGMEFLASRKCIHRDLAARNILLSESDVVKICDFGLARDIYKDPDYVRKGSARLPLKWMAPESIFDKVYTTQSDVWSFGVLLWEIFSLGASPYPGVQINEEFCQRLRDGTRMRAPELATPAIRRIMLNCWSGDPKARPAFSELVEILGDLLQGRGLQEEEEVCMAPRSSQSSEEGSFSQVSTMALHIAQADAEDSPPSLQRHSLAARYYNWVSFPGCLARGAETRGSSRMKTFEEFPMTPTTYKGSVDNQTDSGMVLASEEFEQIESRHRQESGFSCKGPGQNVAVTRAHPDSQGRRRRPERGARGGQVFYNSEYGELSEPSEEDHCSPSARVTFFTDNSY
Structure (SMILES),inhibition [1],inhibition [2],inhibition [3],inhibition [4],inhibition [5],inhibition [6],inhibition [7],inhibition [8],inhibition [9],inhibition [10],inhibition [11],inhibition [12],inhibition [13],inhibition [14],inhibition [15],inhibition [16],inhibition [17],inhibition [18],inhibition [19],inhibition [20]
COc1cc(/C=N/Nc2ncnc3[nH]ncc23)ccc1O,96.3%,3.25%,12%,3.52%,4.62%,4.45%,5.85%,4.07%,5.51%,0.45%,7.86%,0.7%,7.67%,4.54%,34%,2.46%,26.1%,7.59%,34.4%,8.72%
NS(=O)(=O)c1ccc(N/N=C2\C(=O)Nc3ccc4ncccc4c32)cc1,44.7%,1.98%,5.54%,3.42%,4.79%,-0.98%,-0.3%,4.59%,7.69%,9.44%,41%,2.36%,2.5%,61.2%,80.4%,43.9%,86%,34.8%,79.3%,8.75%
